Shown is part of a subset that was picked to be rich in hits.
Shiga inhibitor: A qHTS for Small Molecule Inhibitors of Shiga Toxin; inhibition, % at 38.7 µM; AID 2315, 2010; 290,000 tested, 9.2% active; Vero cells, Shiga toxin protein synthesis inhibition reporter; in the data active = inhibition mostly above about 28%, no sharp cut-off; inactive = mostly below about 43%
CHX counter: Cycloheximide Counterscreen for Small Molecule Inhibitors of Shiga Toxin; max response, %; cell reporter, cycloheximide protein synthesis inhibition counterscreen; AID 2314, 2010; 300,000 tested, 12% active; in the data active = max response mostly above about 13%, no sharp cut-off; inactive = mostly below about 14%; note: read at 38.3 µM for the half of the compounds with a filed dose
RE007 growth inh: qHTS Assay for Inhibitors of the HIV-1 protein Vpr; Potency, µM (titrated, usually from 92.2 µM), hits mostly inhibitors; S. pombe RE007 Vpr strain, BacTiter-Glo ATP luminescence, 24 h; AID 651644, 2012; 360,000 tested, 0.21% active; active = well fitted falling curve with a large enough effect; inconclusive = small, poorly fitted or top-dose-only effect; inactive = no such curve, though single readings can be large or run the other way; note: nearly all actives have a fitted effect of over 50% in size
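Fission yeast RE007 carrying one integrated HIV-1 vpr copy, seeded at OD 0.01 in PMG+AL medium with 23 nL pinned compound. Grown 24 h at 30 degrees; viability read by BacTiter-Glo luminescence after 5 min.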
TbPYK inhibitor: qHTS of Trypanosoma Brucei Inhibitors | pyruvate kinase (Trypanosoma brucei), Q57TT1 | TbPYK enzyme, Kinase-Glo Plus ATP luminescence, 45 min | Potency, µM (top dose mostly 76.8 µM), most hits filed as inhibitors | 410,000 tested, 0.12% active | AID 624173, 2012; note: nearly all actives have a fitted effect of over 50% in size
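In this concentration-response screen, enzyme-free wells defined baseline while DMSO plates tracked drift. Each reaction combined TbPYK, substrate, compound and 130 uM ADP for 45 min at room temperature. Kinase-Glo Plus luminescence gave the signal.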
Giardia FBPA inh: qHTS Assay for Inhibitors of Fructose-1,6-bisphosphate Aldolase from Giardia Lamblia | 290,000 tested, 0.71% active | purified Giardia FBPA | AID 2451, 2010 | Potency, µM (titrated, usually from 59.6 µM), hits mostly inhibitors | A8B2U2; note: nearly all actives have a fitted effect of over 55% in size
Target sequence (A8B2U2 whole entry, looked up): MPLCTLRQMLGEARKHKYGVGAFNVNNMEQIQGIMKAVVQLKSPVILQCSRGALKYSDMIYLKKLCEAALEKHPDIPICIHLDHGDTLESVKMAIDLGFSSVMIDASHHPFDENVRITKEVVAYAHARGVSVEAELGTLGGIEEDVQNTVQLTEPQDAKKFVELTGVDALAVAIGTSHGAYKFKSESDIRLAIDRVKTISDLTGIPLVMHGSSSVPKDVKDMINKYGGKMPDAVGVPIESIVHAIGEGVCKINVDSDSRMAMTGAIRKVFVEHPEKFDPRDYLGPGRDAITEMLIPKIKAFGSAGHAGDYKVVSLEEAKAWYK
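40 nM FBPA preincubated 10 min at RT with compound (up to 57.5 uM final), then substrate plus GAPDH/TPI/NAD/arsenate coupling and diaphorase/resazurin added. Fluorescence read after 20 min at RT, 525/598 nm.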
LmPK inhibitor: qHTS Assay for Inhibitors of Leishmania Mexicana Pyruvate Kinase (LmPK); Potency, µM (doses to about 57.5 µM), most hits filed as inhibitors; 290,000 tested, 0.37% active; Q27686; AID 1721, 2009; purified LmPK, Kinase-Glo ATP luminescence, 1 h
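qHTS format; LmPK 0.1 nM; substrates PEP 0.5 mM and ADP 0.1 mM. One-hour room-temperature incubation, then coupled luciferase luminescence; 0.5 nM enzyme wells mark activation.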
Hits are given with their value; i = inactive; ? = inconclusive; nt = no result shown; [ ] = remark or other dose. Unless noted, calls come from the whole dose curve; as a rule, active = well fitted curve in the direction sought with a large enough effect; inconclusive = small, poorly fitted or top-dose-only effect, or another doubt; inactive = no such curve, though single readings can be large; an effect the other way counts as inactive or inconclusive.

SMILES	Shiga inhibitor	CHX counter	RE007 growth inh	TbPYK inhibitor	Giardia FBPA inh	LmPK inhibitor
NC(=O)Cc1nc(-c2ccc(F)cc2)cs1	i	i	i	i	i	i
Nc1nn(-c2ccccc2)c(N)c1N=Nc1cccc(F)c1	88	62	i	i	i	i
Cc1ccc2ncccc2c1	nt	nt	i	i	nt	nt
CCCn1c2ccccc2c2cnn(CC(=O)N(Cc3ccccc3)C(C)C)c(=O)c21	nt	nt	nt	i	nt	nt
CCc1ccc(CNC(=O)CN2C(=O)CCn3nc(-c4cn(C)c5ccccc45)cc32)cc1	nt	nt	nt	i	nt	nt
COc1ccc(-n2nc3ccc(N)cc3n2)cc1Cl	nt	28	i	i	?	i
Cc1cccc(-c2noc(CCCC(=O)N3CCOCC3)n2)c1	i	11	i	i	i	i
COc1cc(-c2nnc(SCC(=O)N3CCOCC3)o2)cc(OC)c1OC	i	i	i	i	nt	i
COC(=O)c1cc2c(ccn2-c2ccc(F)cc2)n1Cc1ccc(OC)cc1	54	47	i	i	i	i
COc1ccc(C(=O)O/N=C(\N)c2ccc(OC)c(OC)c2)c(OC)c1	92.7	48.4	i	i	i	i
CS(=O)(=O)NC(=O)CCC/C=C\C[C@H]1C(=O)C[C@@H](O)[C@@H]1/C=C/[C@@H](O)COc1ccccc1	i	i	nt	i	i	nt
COc1ccc(C(=O)O/N=C(\N)c2ccccc2)c(OC)c1	i	32.3	?	i	i	?
CCOC(=O)c1cccnc1SCC(=O)Nc1ccc(C)cc1C	nt	nt	nt	i	nt	nt
NNC(=O)CSCc1nc(-c2ccc(Cl)cc2)cs1	i	i	i	i	i	i
CCCCCN(C(=O)CCC(=O)OCC(=O)N1CCCC(C)C1)c1c(N)n(CCCC)c(=O)[nH]c1=O (centres undefined)	i	i	i	i	nt	i
Cc1ccc(O)c(C(=O)c2cnn(C(=O)Cc3csc(C)n3)c2)c1	i	i	25µM	i	i	i
N/C(=N\OC(=O)CCC1CCCCC1)c1cccc([N+](=O)[O-])c1	i	i	i	i	i	i
Cc1oc2ccc(O)c(CN3CCN(C)CC3)c2c1C(=O)Nc1ccc(C(C)C)cc1	nt	nt	nt	i	nt	nt
N/C(=N\OC(=O)CCC1CCCC1)c1ccccc1	i	20	i	i	i	?
O=Cc1cccn1Cc1ccccc1[N+](=O)[O-]	i	33	i	i	i	i
CC(C)OC(=O)c1ccc(NC(=S)NC(=O)c2cncc(Br)c2)cc1	i	i	i	i	i	i
C=CCn1c(-c2cc(OC)cc(OC)c2)n[nH]c1=S	i	i	i	?	i	?
COc1ccc(O)c(C(=O)c2cnn(C(=O)c3ccc(C)cc3)c2)c1	nt	nt	i	i	nt	nt
Cc1cc(NC(=O)CSc2ncc(C(=O)O)n2-c2ccc(F)cc2)no1	nt	nt	i	i	nt	nt
N/C(=N\OC(=O)CCC1CCCC1)c1ccc([N+](=O)[O-])cc1	i	19	i	i	i	i
SMILES	Shiga inhibitor	CHX counter	RE007 growth inh	TbPYK inhibitor	Giardia FBPA inh	LmPK inhibitor
Cc1cc(OC(=O)c2c(Cl)cc(Cl)cc2Cl)nc(C)n1	i	i	i	i	i	i
CC(=O)C[C@H](c1ccccc1)c1c(O)c2ccccc2oc1=O	i	i	nt	nt	i	nt
COc1ccc(-n2c(COc3ccccc3)n[nH]c2=S)cc1	nt	i	i	11µM	?	i
S=c1[nH]nc(CSCc2ccccc2Cl)n1-c1ccccc1	i	i	i[3.69 µM]	nt	i	13µM
Cc1n[nH]c(=O)n1-c1ccc(OCc2ccccc2)cc1	92	53	i	i	i	i
COc1ccc2c(c1)-c1nc(NC(=O)c3ccc(OC)c(Br)c3)sc1CC2	nt	nt	nt	i	nt	nt
O=C1c2ccccc2C(=O)c2c1cccc2-n1nnc2ccccc21	i	i	i	i	i	i
CC(=O)O[C@@H]1[C@H]2[C@@H](C[C@@H](C)[C@@H]3CCC(=O)[C@@]13C)OC(=O)[C@@H]2C	i	18	i	i	i	i
CCOc1ccccc1-n1nnc(-c2nc(-c3ccccc3C)no2)c1C	nt	nt	nt	i	nt	nt
Cc1nn(-c2ccccc2)c(N)c1N=Nc1cccnc1	61	41	i	i	i	i
COc1cccc(CNCCNC(=O)c2nonc2N)c1	i	i	i	i	i	i
COc1ccc(/C=C/c2ccccc2)cc1[C@H]1[C@@H]2C=CCC[C@@]2(C)C(=O)N1Cc1ccccc1	44.4	20.2	i	i	i	i
COc1ccc(NC(=O)c2cc(F)c(F)cc2Cl)cc1Cl	50	46	i	i	i	i
Cc1ccc2cccc(NC(=O)c3ccc(-c4cccc([N+](=O)[O-])c4)o3)c2n1	nt	nt	nt	i	nt	nt
O=c1c2ccc(F)cc2sn1-c1ccccc1	nt	nt	i	10µM	nt	nt
COc1ccccc1C(=O)Nc1ccc(CN2CCCCC2)cc1	i	11.2	i	i	i	i
COc1ccc(-n2ccnc2SCC(=O)Nc2nnc(C)s2)cc1	nt	nt	nt	i	nt	nt
C=CCc1ccc(OCCn2cncn2)c(OC)c1	i	i	i	i	i	i
O=[N+]([O-])c1ccc(CSc2nc3ccccc3[nH]2)cc1	38	35	i	i	i	i
CCc1nc(C)ccc1OCC(=O)O	i	i	i	i	i	i
COc1ccc(/C=C/c2ccccc2)cc1C1C2C=CCCC2(C)C(=O)N1Cc1ccccc1 (centres undefined)	114.9	48.9	nt	nt	i	nt
CSc1nc(N)nc(SC2C=CCCC2)c1C#N (centres undefined)	i	26	i	i	i	i
Cc1c(C)n(Cc2ccccc2)c2ncnc(NCCCN(C)C)c12	i	i	i	i	i	i

Screens: PubChem, National Center for Advancing Translational Sciences (NCATS)
